Results filed as inconclusive are left out. Where a call stands in place of a potency, no number is given. The source holds several records for some structures; these can differ, active in one and inactive in another. Active and inactive are the calls of the source. The call rests on the fitted dose curve; in most records, active means well fitted inhibition curve with a large enough effect in the repeat runs; inconclusive means weak or mixed curves, or effect the other way; inactive means no such curve, though single readings can be large or run the other way.
Potency means the concentration at half of the fitted maximal effect.

The assay deals with Nuclear receptor subfamily 1 group I member 3 (Homo sapiens) (UniProt Q14994). Briefly: qHTS assay to identify small molecule antagonists of the constitutive androstane receptor (CAR) signaling pathway (AID 1224838).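 Further: HepG2 cells stably expressing hCAR with CYP2B6 luciferase reporter stimulated by CITCO; nearly all actives have a fitted effect of over 40% in size.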 As to conditions: HepG2-CYP2B6-hCAR luciferase, CITCO-stimulated, 24 h; series mostly up to 92.4 µM. The source says: U.S. Tox21 Program National Center for Advancing Translational Sciences [NCATS] NIH Chemical Genomics Center [NCGC] U.S. Environmental Protection Agency [EPA] National Institutes of Environmental Health Sciences [NIEHS] National Toxicology Program [NTP] U.S. Food and Drug Administration [FDA] Tox21 Assay Overview: The constitutive androstane receptor (CAR) is a nuclear receptor which regulates multiple drug metabolizing enzymes (DMEs) and transporters. Activating CAR will generally increase the transcription and subsequent translation of CYP2B6 and CYP3A4. These two DMEs represent about 50% of the drug metabolizing potential in the body. When CAR is deactivated, the metabolizing potential in the body will decrease, subsequently increasing the toxicity in the body or lowering the therapeutic potential of a pro-drug. Recently, there have also been studies performed indicating CARs role in energy metabolism and cancer therapy. Therefore, inhibiting CARs activity could have a potential effect on diabetes and cancer. Identifying environmental toxins and compounds which modulate CAR, through the use of the Tox21 10K compound collection, will be an important step in determining the toxicity and potential therapeutic effects these factors will have on the human body.
Nuclear receptor subfamily 1 group I member 3 (Homo sapiens), sequence (Q14994 whole entry, looked up): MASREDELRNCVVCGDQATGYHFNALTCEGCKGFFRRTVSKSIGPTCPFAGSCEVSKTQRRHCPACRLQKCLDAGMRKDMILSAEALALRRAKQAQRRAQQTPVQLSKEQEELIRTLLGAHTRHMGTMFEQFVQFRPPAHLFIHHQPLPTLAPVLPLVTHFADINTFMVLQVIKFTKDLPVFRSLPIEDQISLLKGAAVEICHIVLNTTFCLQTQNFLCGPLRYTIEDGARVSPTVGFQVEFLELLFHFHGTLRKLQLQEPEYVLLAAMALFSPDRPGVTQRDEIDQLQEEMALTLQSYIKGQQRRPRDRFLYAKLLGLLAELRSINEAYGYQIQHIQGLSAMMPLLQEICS
Tox21 Assay Protocol Summary: A double-stable (hCAR and CYP2B6-2.2kb) transfected cell line, derived from human hepatoma (HepG2) cells, was utilized for the duration of the quantitative high-throughput screens. The HepG2-CYP2B6-hCAR cells suspended in DMEM culture medium supplemented with 10% FBS, 5 ug/mL blasticidin, 0.5 mg/mL geneticin, 100 U/mL penicillin and 100 ug/mL streptomycin were dispensed at 2500 cells/4 uL/well in 1536-well white solid bottom plates using a Multidrop Combi. After the assay plates were incubated at 37 C/5% CO2 for 4 hrs, 23 nL of compounds at 15 concentrations (from 5-48 columns) or positive control (from 1 to 4 columns) were transferred to the assay plates using a Pintool station. One uL of CITCO, was added using a Flying Reagent Dispenser to generate a final concentration of 50 nM CITCO inside each well. After a 24 hr incubation period at 37 C/5% CO2, four uL of ONE-Glo reagent was added into the assay plates using a Flying Reagent Dispenser. After a 30 min incubation period at room temperature, the luminescence intensity in the assay plates was measured using a ViewLux plate reader.
For orientation: qHTS replaces the single test concentration by a dilution series.
For the compound `O=C(c1ccc(O)cc1)c1ccc(O)cc1O`, the Potency entry was “inactive”. As for `C=C1CC[C@H](O)CC1=C/C=C1\CCC[C@]2(C)[C@@H]([C@H](C)/C=C/[C@H](C)C(C)C)CC[C@@H]12`, the entry is “inactive”; as for `CCCCC(CC)COC(C)=O` (stereo not given), “inactive”; as for `Cc1cc(=O)[nH]c(C(C)C)n1`, “inactive”. Regarding `CN(CCOc1ccc(CC2SC(=O)NC2=O)cc1)c1ccccn1` (stereo not given), the Potency entry was “inactive”.

As for `CCCCCCOC(C)=O`, the Potency result is “inactive”. With `O=c1c(-c2ccc(O)cc2)coc2cc(O)ccc12` the entry was “inactive”; with `CCCCC(CC)COC(=O)CCCCCCCC(=O)OCC(CC)CCCC` (stereo not given), 24.3 µM (active) and inactive; with `CCCCCCC(C)(C)S`, “inactive”. With `O=C1O[C@H](CO)[C@@H](O)[C@H](O)[C@H]1O` the entry was “inactive”. Regarding `CCCCC/C=C\C/C=C\CCCCCCCC(=O)OC`, the Potency result is “inactive”. Regarding `CC#C[C@]1(O)CC[C@H]2[C@@H]3CCC4=CC(=O)CCC4=C3[C@@H](c3ccc(N(C)C)cc3)C[C@@]21C`, the Potency result was “inactive”. With `O=C1CCCCC1` the entry was “inactive”; with `O=S(=O)(Oc1ccc(Cl)cc1Cl)c1ccccc1`, “inactive”; with `CCCCOCCOCCOC(=O)CCCCC(=O)OCCOCCOCCCC`, “inactive”. With `CCCCCC/C=C/CCCCCCCC(=O)O` the entry was “inactive”; with `CCc1ccc(O)cc1`, “inactive”.

In the case of `CN(C)c1ccc(C(=N)c2ccc(N(C)C)cc2)cc1`, the Potency was 52.4 µM (active).

As for `O=S(=O)(O)c1cc(S(=O)(=O)O)c2c(N=Nc3ccccc3)c(O)ccc2c1`, the Potency result is “inactive”. With `CC1Cc2ccccc2N1NC(=O)c1ccc(Cl)c(S(N)(=O)=O)c1` (stereo not given) the entry was “inactive”; with `CC(C)NCC(O)COc1cccc2ccccc12` (stereo not given), “inactive”.

As for `O=C(Cl)c1c(Cl)c(Cl)c(C(=O)Cl)c(Cl)c1Cl`, the Potency entry is “inactive”. With `OC1CCCC1` the entry was “inactive”; with `C/C=C(C)/C=C/C=C(C)C`, “inactive”. As for `CCOC(=O)[C@H](CCc1ccccc1)N[C@@H](C)C(=O)N1Cc2ccccc2C[C@H]1C(=O)O`, the entry is “inactive”.

For the compound `COC(=O)Nc1nc2ccc(Sc3ccccc3)cc2[nH]1`, the Potency result was “inactive”.

Regarding `CCCCCCCCC`, the Potency result was “inactive”.

As to `CC[Si](OC(C)=O)(OC(C)=O)OC(C)=O`, the Potency entry is “inactive”. As for `CC1COc2ccccc2N1C(=O)C(Cl)Cl` (stereo not given), the entry is “inactive”; as for `CC(C)(N=C=O)c1cccc(C(C)(C)N=C=O)c1`, “inactive”. As for `C[C@@H]1O[C@@H](OC[C@H]2O[C@@H](Oc3c(-c4ccc(O)c(O)c4)oc4cc(O)cc(O)c4c3=O)[C@H](O)[C@@H](O)[C@@H]2O)[C@H](O)[C@H](O)[C@H]1O`, the entry is “inactive”.

Take `c1ccc2[nH]cnc2c1`: the Potency result was “inactive”. As for `CN(C)c1cccc(O)c1`, the entry is “inactive”; as for `NCCNCCNCCNCCN`, “inactive”; as for `CC(=O)Nc1ccc(C(=O)O)cc1`, “inactive”. With `O=C1N=C(O)CN1/N=C/c1ccc(-c2ccc([N+](=O)[O-])cc2)o1` the entry was “inactive”; with `NC(=O)/N=N/C(N)=O`, “inactive”; with `Cc1ccc(C)c(C)c1`, “inactive”. As for `CC(=O)CCc1ccccc1`, the entry is “inactive”; as for `C=C1C2CCC(C2)C1(C)C` (stereo not given), “inactive”.

Values taken from PubChem BioAssay (Tox21).
